# The supplement of paper PMC12282887
# ± gives the standard deviation of the averaged measurements.
# Legend:
# Experiment in all cases: promoter activity interaction Z-score (Lux/OD deviation from empty-vector control); higher = stronger promoter induction by the compound
# [1] = tested on: E. coli BW25113 acrABp lux reporter
# Summary of the method: (§1)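 E. coli BW25113 (wild type or marA, soxS or rob deletion) carrying low-copy luxCDABE promoter reporters grew in 40 µl LB Lennox in 384-well plates at 37°C. Each compound was tested at four 1:2 dilutions in biological duplicates. OD600 and luminescence were read every 30 min for 12 h. Areas were taken over 0–8 h (wild type) or 1–9 h (mutants), and wells below 10% of median growth area were removed. The score is the Z-transformed residual of growth-normalised luminescence fitted against the empty-vector control.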
# [2] = tested on: E. coli BW25113 marRABp lux reporter
# Summary of the method: as §1
# [3] = tested on: E. coli BW25113 micFp lux reporter
# Summary of the method: as §1
# [4] = tested on: E. coli BW25113 ompFp lux reporter
# Summary of the method: as §1
# [5] = tested on: E. coli BW25113 robp lux reporter
# Summary of the method: as §1
# [6] = tested on: E. coli BW25113 soxSp lux reporter
# Summary of the method: as §1
# [7] = tested on: E. coli BW25113 tolCp lux reporter
# Summary of the method: as §1
# [8] = 23 µg/ml, genetic background: wild type
# [9] = 23 µg/ml, genetic background: ΔmarA
# [10] = 23 µg/ml, genetic background: Δrob
# [11] = 23 µg/ml, genetic background: ΔsoxS
# [12] = 46 µg/ml, genetic background: wild type
# [13] = 46 µg/ml, genetic background: ΔmarA
# [14] = 46 µg/ml, genetic background: Δrob
# [15] = 46 µg/ml, genetic background: ΔsoxS
# [16] = 92.1 µg/ml, genetic background: wild type
# [17] = 92.1 µg/ml, genetic background: ΔmarA
# [18] = 92.1 µg/ml, genetic background: Δrob
# [19] = 92.1 µg/ml, genetic background: ΔsoxS
# [20] = 184.2 µg/ml, genetic background: wild type
# [21] = 184.2 µg/ml, genetic background: ΔmarA
# [22] = 184.2 µg/ml, genetic background: Δrob
# [23] = 184.2 µg/ml, genetic background: ΔsoxS
smiles,measurement,setting,value
COc1cc(/C=C/C(=O)CC(=O)/C=C/c2ccc(O)c(OC)c2)ccc1O [Curcumin],promoter activity interaction Z-score,[1]; [8],-0.214 ± 0.21
same,promoter activity interaction Z-score,[1]; [9],1.82 ± 1
same,promoter activity interaction Z-score,[1]; [10],0.162 ± 0.49
same,promoter activity interaction Z-score,[1]; [11],0.139 ± 0.18
same,promoter activity interaction Z-score,[1]; [12],0.341 ± 0.83
same,promoter activity interaction Z-score,[1]; [13],1.2 ± 0.066
same,promoter activity interaction Z-score,[1]; [14],0.14 ± 0.34
same,promoter activity interaction Z-score,[1]; [15],0.0402 ± 0.48
same,promoter activity interaction Z-score,[1]; [16],0.529 ± 0.2
same,promoter activity interaction Z-score,[1]; [17],1.08 ± 0.031
same,promoter activity interaction Z-score,[1]; [18],0.869 ± 0.75
same,promoter activity interaction Z-score,[1]; [19],0.0855 ± 0.34
same,promoter activity interaction Z-score,[1]; [20],0.33 ± 0.052
same,promoter activity interaction Z-score,[1]; [21],1.06 ± 1.1
same,promoter activity interaction Z-score,[1]; [22],1.36 ± 1.6
same,promoter activity interaction Z-score,[1]; [23],0.0296 ± 0.41
same,promoter activity interaction Z-score,[2]; [8],0.0587 ± 1
same,promoter activity interaction Z-score,[2]; [9],0.238 ± 0.1
same,promoter activity interaction Z-score,[2]; [10],0.099 ± 0.28
same,promoter activity interaction Z-score,[2]; [11],0.112 ± 0.41
same,promoter activity interaction Z-score,[2]; [12],-0.237 ± 0.12
same,promoter activity interaction Z-score,[2]; [13],0.377 ± 0.29
same,promoter activity interaction Z-score,[2]; [14],-0.00179 ± 0.26
same,promoter activity interaction Z-score,[2]; [15],-0.0875 ± 0.19
same,promoter activity interaction Z-score,[2]; [16],0.812 ± 0.01
same,promoter activity interaction Z-score,[2]; [17],1.05 ± 0.41
same,promoter activity interaction Z-score,[2]; [18],0.00921 ± 0.51
same,promoter activity interaction Z-score,[2]; [19],-0.225 ± 0.28
same,promoter activity interaction Z-score,[2]; [20],0.402 ± 1
same,promoter activity interaction Z-score,[2]; [21],-0.341 ± 0.046
same,promoter activity interaction Z-score,[2]; [22],0.198 ± 0.15
same,promoter activity interaction Z-score,[2]; [23],-0.312 ± 0.3
same,promoter activity interaction Z-score,[3]; [8],-0.542 ± 0.23
same,promoter activity interaction Z-score,[3]; [9],0.217 ± 0.034
same,promoter activity interaction Z-score,[3]; [10],-0.24 ± 0.022
same,promoter activity interaction Z-score,[3]; [11],-0.0851 ± 0.53
same,promoter activity interaction Z-score,[3]; [12],-0.984 ± 0.24
same,promoter activity interaction Z-score,[3]; [13],0.275 ± 0.043
same,promoter activity interaction Z-score,[3]; [14],-0.0884 ± 0.0078
same,promoter activity interaction Z-score,[3]; [15],0.00161 ± 0.34
same,promoter activity interaction Z-score,[3]; [16],-0.158 ± 0.37
same,promoter activity interaction Z-score,[3]; [17],0.257 ± 0.096
same,promoter activity interaction Z-score,[3]; [18],-0.122 ± 0.094
same,promoter activity interaction Z-score,[3]; [19],-0.241 ± 0.17
same,promoter activity interaction Z-score,[3]; [20],-0.608 ± 0.096
same,promoter activity interaction Z-score,[3]; [21],0.122 ± 0.096
same,promoter activity interaction Z-score,[3]; [22],-0.251 ± 0.11
same,promoter activity interaction Z-score,[3]; [23],0.0295 ± 0.21
same,promoter activity interaction Z-score,[4]; [8],-0.638 ± 0.26
same,promoter activity interaction Z-score,[4]; [9],0.332 ± 0.5
same,promoter activity interaction Z-score,[4]; [10],0.137 ± 1.3
same,promoter activity interaction Z-score,[4]; [11],-0.824 ± 0.29
same,promoter activity interaction Z-score,[4]; [12],-0.568 ± 0.12
same,promoter activity interaction Z-score,[4]; [13],0.31 ± 0.57
same,promoter activity interaction Z-score,[4]; [14],0.208 ± 0.91
same,promoter activity interaction Z-score,[4]; [15],-0.0625 ± 1.2
same,promoter activity interaction Z-score,[4]; [16],-0.201 ± 0.71
same,promoter activity interaction Z-score,[4]; [17],-0.362 ± 0.33
same,promoter activity interaction Z-score,[4]; [18],0.836 ± 0.9
same,promoter activity interaction Z-score,[4]; [19],-0.27 ± 0.58
same,promoter activity interaction Z-score,[4]; [20],-0.368 ± 0.11
same,promoter activity interaction Z-score,[4]; [21],-0.675 ± 0.88
same,promoter activity interaction Z-score,[4]; [22],-0.647 ± 0.46
same,promoter activity interaction Z-score,[4]; [23],-0.351 ± 0.82
same,promoter activity interaction Z-score,[5]; [8],0.788 ± 0.71
same,promoter activity interaction Z-score,[5]; [9],1.07 ± 0.14
same,promoter activity interaction Z-score,[5]; [10],0.0477 ± 0.46
same,promoter activity interaction Z-score,[5]; [11],0.332 ± 0.6
same,promoter activity interaction Z-score,[5]; [12],0.38 ± 0.33
same,promoter activity interaction Z-score,[5]; [13],1.13 ± 0.87
same,promoter activity interaction Z-score,[5]; [14],0.606 ± 0.79
same,promoter activity interaction Z-score,[5]; [15],0.859 ± 0.5
same,promoter activity interaction Z-score,[5]; [16],0.913 ± 0.078
same,promoter activity interaction Z-score,[5]; [17],0.411 ± 0.0043
same,promoter activity interaction Z-score,[5]; [18],0.829 ± 1.5
same,promoter activity interaction Z-score,[5]; [19],-0.797 ± 0.19
same,promoter activity interaction Z-score,[5]; [20],-0.161 ± 0.49
same,promoter activity interaction Z-score,[5]; [21],0.0014 ± 0.21
same,promoter activity interaction Z-score,[5]; [22],0.959 ± 1.3
same,promoter activity interaction Z-score,[5]; [23],0.501 ± 0.48
same,promoter activity interaction Z-score,[6]; [8],-0.156 ± 0.019
same,promoter activity interaction Z-score,[6]; [9],0.209 ± 0.098
same,promoter activity interaction Z-score,[6]; [10],-0.0921 ± 0.039
same,promoter activity interaction Z-score,[6]; [11],0.264 ± 0.5
same,promoter activity interaction Z-score,[6]; [12],-0.559 ± 0.02
same,promoter activity interaction Z-score,[6]; [13],0.12 ± 0.11
same,promoter activity interaction Z-score,[6]; [14],-0.0695 ± 0.0052
same,promoter activity interaction Z-score,[6]; [15],0.244 ± 0.33
same,promoter activity interaction Z-score,[6]; [16],-0.204 ± 0.11
same,promoter activity interaction Z-score,[6]; [17],-0.148 ± 0.051
same,promoter activity interaction Z-score,[6]; [18],-0.206 ± 0.015
same,promoter activity interaction Z-score,[6]; [19],-0.186 ± 0.41
same,promoter activity interaction Z-score,[6]; [20],-0.42 ± 0.036
same,promoter activity interaction Z-score,[6]; [21],-0.399 ± 0.12
same,promoter activity interaction Z-score,[6]; [22],-0.341 ± 0.14
same,promoter activity interaction Z-score,[6]; [23],-0.153 ± 0.15
same,promoter activity interaction Z-score,[7]; [8],-0.731 ± 0.53
same,promoter activity interaction Z-score,[7]; [9],-0.0769 ± 0.49
same,promoter activity interaction Z-score,[7]; [10],-0.819 ± 0.47
same,promoter activity interaction Z-score,[7]; [11],0.356 ± 0.35
same,promoter activity interaction Z-score,[7]; [12],-0.815 ± 0.45
same,promoter activity interaction Z-score,[7]; [13],0.181 ± 0.66
same,promoter activity interaction Z-score,[7]; [14],-0.0696 ± 0.8
same,promoter activity interaction Z-score,[7]; [15],-0.467 ± 0.52
same,promoter activity interaction Z-score,[7]; [16],-0.469 ± 0.65
same,promoter activity interaction Z-score,[7]; [17],0.826 ± 0.17
same,promoter activity interaction Z-score,[7]; [18],-0.739 ± 0.063
same,promoter activity interaction Z-score,[7]; [19],0.259 ± 0.43
same,promoter activity interaction Z-score,[7]; [20],-0.549 ± 0.6
same,promoter activity interaction Z-score,[7]; [21],-0.037 ± 0.23
same,promoter activity interaction Z-score,[7]; [22],-0.376 ± 0.11
same,promoter activity interaction Z-score,[7]; [23],0.000633 ± 0.47
